Source: PubChem BioAssay
Sampled rows, rich in hits. Any-hit rate of the full collection: about 9.9%.
KB-V1 MDR tox: kills drug-selected multidrug resistant KB-V1 cells. Potency, µM (highest dose often 46.1 µM), actives largely listed as cytotoxic. KB-V1 MDR cells viability, CellTiter-Glo, 72 h. AID 1347076. 400,000 tested, 3.4% active; note: potency is the fitted concentration of half-maximal effect; % is set by controls: 0 for no effect and ±100 for the full control effect; nearly all actives have a fitted effect of over 60% in size
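KB-V1 cells (P-gp-expressing MDR subline of KB-3-1) in phenol-red-free DMEM with 10% FBS were exposed to library compounds over a concentration series for 72 h at 37 degrees C. Viability read by CellTiter-Glo luminescence; concentration-effect curves fitted after normalization.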
IL1B secr inh: inhibitors of inflammasome signaling (IL-1 beta secretion); THP-1 LPS/ATP IL-1B secretion, AlphaLISA, 16 h; hits give low values; activity change, % at 57.5 µM; 360,000 tested, 4.7% active; AID 743279; in the data active = activity change below about -50%; inconclusive = mostly about -30% to -49%; note: % is set by controls: 0 for no effect and ±100 for the full control effect
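THP-1 cells pretreated 1 hr with compounds (up to 57.5 uM final), then stimulated with LPS (250 ng/mL final) plus ATP (1.25 mM final); secreted IL-1B measured by AlphaLISA after 16 hr, decreased signal indicating inhibition.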
KB-3-1 cytotox: KB-3-1 parental cell cytotoxicity. KB-3-1 viability, CellTiter-Glo ATP luminescence, 72 h. Potency, µM (series often up to 46.1 µM), most hits filed as cytotoxic. 400,000 tested, 1.4% active; note: potency is the fitted concentration of half-maximal effect; % is set by controls: 0 for no effect and ±100 for the full control effect; nearly all actives have a fitted effect of over 60% in size
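Here the drug-naive KB-3-1 line serves as comparator for MDR sub-line selectivity; cells received compound titrations, 72 h at 37 °C, then CellTiter-Glo readout.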
MCF10A rereplic: DNA re-replication induction in MCF 10a cells; MCF 10A DNA re-replication, Hoechst nuclear intensity, 48 h; 350,000 tested, 2.9% active; Potency, µM (titrated, usually from 46.1 µM), for inactives: at the top dose activity, positive = re-replication, usual class: activators; note: potency is the fitted concentration of half-maximal effect; % of control where 0% means no effect; nearly all actives have a fitted effect of over 50% in size
SW480 rerep: inducers of DNA re-replication in SW480 colon cancer cells | SW480 DNA re-replication, Hoechst DNA content imaging, 48 h | Potency, µM (doses to about 46.1 µM), inactives show at the top dose re-replication activation, most hits filed as activators | 340,000 tested, 1.8% active | AID 624297; note: potency is the fitted concentration of half-maximal effect; % of control where 0% means no effect; nearly all actives have a fitted effect of over 55% in size
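Hoechst fluorescence of nuclei (405 nm excitation, 500-530 nm emission) measured by plate-scanning imager after 48 hr compound exposure at 37 C; re-replication scored as increased number of nuclei with elevated intensity.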
An asterisk follows results filed as active; [ ] = dose if it differs, or a comment. Unless noted, calls come from the whole dose curve; as a rule, active = well fitted curve in the direction sought with a large enough effect; inconclusive = small, poorly fitted or top-dose-only effect, or another doubt; inactive = no such curve, though single readings can be large; an effect the other way counts as inactive or inconclusive.

How did Cc1cc(C(=O)NNC(=O)NC(C)C)no1 do in these assays?
KB-V1 MDR tox: inactive; IL1B secr inh: 9.6; KB-3-1 cytotox: inactive; MCF10A rereplic: 0.1%; SW480 rerep: -18.4%

How did O=C(NC1CCCC1)C(c1ccc(F)cc1)N(Cc1ccc(F)cc1)C(=O)CCl (centres undefined) do in these assays?
KB-V1 MDR tox: 18.4µM*; IL1B secr inh: -103.8*; KB-3-1 cytotox: inconclusive; MCF10A rereplic: 14.4%; SW480 rerep: inconclusive

How did COc1cccc(C2=NOC(C(=O)Nc3cccnc3)C2)c1 (centres undefined) do in these assays?
KB-V1 MDR tox: 16.4µM*; IL1B secr inh: 23.7; KB-3-1 cytotox: inactive; MCF10A rereplic: -5.1%; SW480 rerep: 0.1%

How did Cc1cc(=O)[nH]c2c1c(C)nn2C1CCCCC1 do in these assays?
KB-V1 MDR tox: inactive; IL1B secr inh: 4.2; KB-3-1 cytotox: inactive; MCF10A rereplic: 6.51µM*; SW480 rerep: 8.2µM*

How did COC(=O)C1=C(C)N(Cc2ccccc2)C(=NCCCCO)N[C@H]1c1cccc(C(F)(F)F)c1 do in these assays?
KB-V1 MDR tox: inactive; IL1B secr inh: inconclusive; KB-3-1 cytotox: inactive; MCF10A rereplic: 11.0%; SW480 rerep: -4.9%

How did Cc1ccc(Sc2ccc(N3CCC(C(=O)Nc4ccc(Cl)cc4)CC3)nn2)cc1 do in these assays?
KB-V1 MDR tox: inactive; KB-3-1 cytotox: inactive

What do the screens show for `Cc1ccc(NS(=O)(=O)c2ccc(NC(=O)c3ccccc3C(=O)O)cc2)c(C)c1`?
KB-V1 MDR tox: inactive; IL1B secr inh: -67.4*; KB-3-1 cytotox: inactive; MCF10A rereplic: 1.7%; SW480 rerep: -10.7%

How did COc1cc(/C=C(\C#N)C(=O)Nc2ccc(C(=O)O)cc2)ccc1OC(=O)c1cccc(F)c1 do in these assays?
KB-V1 MDR tox: inactive; IL1B secr inh: 4.1; KB-3-1 cytotox: inactive; MCF10A rereplic: -23.7%; SW480 rerep: -39.1%[1.84 µM]

What do the screens show for `Nc1ccc(-c2nc3cc(N)ccc3o2)cc1`?
KB-V1 MDR tox: inactive; IL1B secr inh: -53.5*; KB-3-1 cytotox: inactive; MCF10A rereplic: 10.9%; SW480 rerep: -6.3%

Results for O=C(Nc1nncs1)C(Sc1ccccc1)c1ccccc1 (centres undefined) ?
KB-V1 MDR tox: 20.6µM*; IL1B secr inh: 40.1; KB-3-1 cytotox: inactive; MCF10A rereplic: -55.1%; SW480 rerep: -58.8%

How did CC[n+]1c(C)sc2cc(C)ccc21 do in these assays?
KB-V1 MDR tox: inconclusive; IL1B secr inh: 60.3; KB-3-1 cytotox: inactive; MCF10A rereplic: -4.6%; SW480 rerep: 1.2%

Results for CCn1c(=O)c(C(=O)NNS(=O)(=O)c2ccc(Cl)cc2)c(O)c2ccccc21 ?
KB-V1 MDR tox: 14.6µM*; IL1B secr inh: -12.7; KB-3-1 cytotox: inactive; MCF10A rereplic: inconclusive; SW480 rerep: -8.2%

Results for COc1ccc2c(c1)c1ncn(CCN3CCCC3)c(=O)c1n2C ?
KB-V1 MDR tox: 8.2µM*; IL1B secr inh: -5.5; KB-3-1 cytotox: inactive; MCF10A rereplic: 18.2%; SW480 rerep: -3.6%

How did CCN(c1ccccc1)c1nc(Cl)nc2c1cnn2C do in these assays?
KB-V1 MDR tox: inactive; IL1B secr inh: -11.2; KB-3-1 cytotox: inactive; MCF10A rereplic: 17.3%; SW480 rerep: -11.4%

What do the screens show for `O=C(/C=C/c1ccc(Cl)cc1)NC1CC2CCC1C2` (centres undefined)?
KB-V1 MDR tox: inactive; IL1B secr inh: -99.0*; KB-3-1 cytotox: inactive; MCF10A rereplic: 0.7%; SW480 rerep: -2.5%

What do the screens show for `CCC(C)NCCC(=O)Nc1ccc(Cl)c(S(=O)(=O)Nc2ccc(Cl)cc2)c1` (centres undefined)?
KB-V1 MDR tox: inactive; IL1B secr inh: -51.0*; KB-3-1 cytotox: inactive; MCF10A rereplic: 13µM*; SW480 rerep: 26.0%
